Screening results (PubChem)
WT yeast gro inh: growth inhibition of WT yeast, mitochondrial fusion screen. mitochondrial fusion phenotypic screen, WT strain. 190,000 tested, 2.1% active. inhibition, % at 10 µM. AID 1362; in the data active = inhibition above about 58%; tested in S. cerevisiae
Autophagy HCS: alters autophagy in cells; 190,000 tested, 0.98% active; MEF GFP-LC3 puncta imaging; test concentration mostly 10 µM; AID 463193; calls only at 10 µM (by protocol);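 active = percentage of spot-positive cells more than 3 SD above its plate mean, without a fluorescence outlier flag or 80% toxicity; inconclusive = no clear call, values can overlap the other calls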
INS promoter inh: TRM-6 insulin promoter activity inhibition; TRM-6 cells (human fetal islet line), insulin promoter-eGFP reporter, imaging; reporter expression induced with tamoxifen; inhibition, % at 2 µM; 130,000 tested, 0.9% active;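 active = inhibition above the mean plus 3 SD, with well images judged a real hit on visual review, cut at about 60% in these data, passing the limit was not always enough; inconclusive = inhibition over the cutoff but images rejected on review; inactive = inhibition not above the cutoff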
L major viab: Leishmania major promastigote growth inhibition. Leishmania major promastigotes, resazurin fluorescence viability. 200,000 tested, 9% active. inhibition, % at 10 µM. AID 1063; in the data active = inhibition above about 50%;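 also: promastigotes grown with compound for 44 hours at 28 °C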
Insulin prom up: MIN6 insulin promoter up-regulation | 190,000 tested, 0.3% active | z-score at 5 µM | MIN6 insulin promoter-GFP reporter, high-content imaging; hits give high values;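 active = z-score above 3 at 5 µM with at least 500 cells counted in the well; inconclusive = wells under 500 cells, flagged as cytotoxic or low count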
Large screens that a line does not name were inactive. Compounds with a hit are over-represented: about 11% of the library has one in this group of screens.

N#Cc1c(-c2cccs2)cc(-c2cccnc2)nc1N	L major viab 53
CCN1C(=O)c2cccc3c(NC(=O)c4ccc(OC)c(OC)c4)ccc1c23	L major viab 100 (no result: Autophagy HCS, INS promoter inh)
O=C(NNC(=O)c1cc(-c2ccc(Cl)c(Cl)c2)nc2ccccc12)Nc1ccccc1	L major viab 61 (no result: INS promoter inh)
O=c1c2ccccc2n2c(-c3ccc(F)cc3)nnc2n1Cc1ccccc1	L major viab 56
N#C/C(=C\c1ccccn1)c1nc2ccccc2s1	WT yeast gro inh 59.5 (no result: Insulin prom up)
CN(CC1CCCO1)S(=O)(=O)c1ccc(C(=O)NCc2ccccc2)cc1 (stereo not given)	none (no result: Insulin prom up)
CC(=O)C1=C(C)NC(SCc2cccc([N+](=O)[O-])c2)=C(C#N)C1c1ccco1 (stereo not given)	none (no result: INS promoter inh)
Cc1ccc(CN2CCN(/N=C/c3ccc(Cl)c([N+](=O)[O-])c3)CC2)cc1	WT yeast gro inh 64, L major viab 95 (no result: Insulin prom up)
COCCCNc1nc2c(-c3ccc(Cl)cc3)nnn2c2ccccc12	none
CN(C)CCCn1c(NCc2ccc3c(c2)OCO3)nc2ccccc21	L major viab 66.0 (no result: Insulin prom up)
COc1ccccc1-c1ccc(SCc2ccc([N+](=O)[O-])cc2)nn1	none
Cc1ccc(NC(=O)Cn2cnc3sc(C(=O)NCCN(C)C)c(C)c3c2=O)cc1Cl	L major viab 76
CC(C)c1ccc2c(c1)C1(NN=C(c3ccccc3)S1)C(=O)N2 (stereo not given)	Autophagy HCS active, L major viab 99 (no result: Insulin prom up)
CC1CCc2nc(NC(=O)CN3CCN(c4ccccc4)CC3)sc2C1 (stereo not given)	none
COc1cc(NC(=O)CN2CCN(Cc3ccc4c(c3)OCO4)CC2)cc(OC)c1	L major viab 86.0
CCO[C@@H]1OC(C(=O)NCc2ccccc2)=C[C@H](C2CCCCC2)[C@H]1CCCO	L major viab 51 (no result: INS promoter inh)
COc1ccc2ccc3c(c2c1)N=CC1(O3)N(C)c2ccccc2C1(C)C (stereo not given)	WT yeast gro inh 78.2
CCCC(=O)Nc1nnc(CCOC)s1	none
O=C(CC1CC2CCC1C2)OCC(=O)c1c[nH]c2ccccc12 (stereo not given)	L major viab 72
CC1C(c2ccccc2)N(C)C(c2ccccc2)CC1(O)c1ccccc1 (stereo not given)	WT yeast gro inh 58, L major viab 98 (no result: INS promoter inh)
CC(C)c1cc(O)c(-c2ccccc2)c(=O)n1-c1ccc(Cl)cc1	none (no result: WT yeast gro inh, Autophagy HCS, INS promoter inh, L major viab)
Cc1onc(-c2c(F)cccc2Cl)c1C(=O)N1CCN(c2ncccn2)CC1	none
Nc1ccc(S(=O)(=O)NNC(=O)C(=O)NNc2ccccc2)cc1	L major viab 86.9 (no result: INS promoter inh)
COc1ccc(-c2cc(C(=O)NCCCn3ccnc3)no2)cc1OC	L major viab 61 (no result: Insulin prom up)
O=C(COC(=O)c1ccc(Cl)c(S(=O)(=O)N2CCc3ccccc3C2)c1)Nc1ncc(Cl)cc1Cl	L major viab 81.5
NC(=O)COC(=O)c1c2c(nc3ccccc13)CCC2	none (no result: INS promoter inh)
Cc1cc(C(=O)CCC(=O)N2CCN(S(=O)(=O)c3cccs3)CC2)c(C)s1	L major viab 88 (no result: INS promoter inh)
Cc1cc(Cl)c(S(=O)(=O)Nc2ccc3c(c2)OCCO3)cc1OCC(=O)NC1CCCCC1	L major viab 99.1
O=C1CCCC(=O)C1C(=O)C1CCN(S(=O)(=O)c2ccccc2)CC1	none
O=C(Nc1ccc2c(c1)C(=O)N(c1ccccc1)C2=O)C1CCCO1 (stereo not given)	none (no result: Insulin prom up)
Cc1onc(-c2ccccc2)c1C(=O)Nc1nc2c(s1)CCCC2	none (no result: Insulin prom up)
O=C(CCCNc1ccccc1)N/N=C/c1cccs1	none
C#C[C@]1(O)CC[C@H]2[C@@H]3CCC4=C(CCC(=O)C4)[C@H]3CC[C@@]21C	none (no result: Insulin prom up)
O=C(O)c1ccc(Nc2ncnc3c2cnn3Cc2ccccc2)cc1	none
CC(=O)C1=C(C)NC(=O)NC1c1ccc(Cl)cc1 (stereo not given)	none
CCCC(=O)Nc1nnc(SCC)s1	INS promoter inh inconclusive, L major viab 69.8
Cc1nn(C2CCS(=O)(=O)C2)c(Cl)c1/C=C/C(=O)OCC(N)=O (stereo not given)	none (no result: WT yeast gro inh, Autophagy HCS, INS promoter inh, L major viab)
CC(=O)/C=C/c1ccccc1O	none
Brc1ccc(-c2nnc3n2C2(CCCC2)Cc2ccccc2-3)o1	none (no result: Insulin prom up)
O=C(O)c1ncn(Cc2ccc(Br)cc2)c1C(=O)O	none (no result: INS promoter inh)
Cc1ccc(NC(=S)N(CCCN2CCOCC2)Cc2cccnc2)cc1C	L major viab 64 (no result: INS promoter inh)
CCCCC(=O)NC(=S)Nc1ccc(NC(=O)C(C)C)c(OC)c1	none (no result: INS promoter inh)
CCc1ccc(C2=C/C(=C/c3cccnc3)C(=O)O2)cc1	none (no result: Insulin prom up)
COC(=O)C1=CN(Cc2ccc(OC)cc2)C=C(C(=O)OC)C1c1cccs1	L major viab 100.2 (no result: INS promoter inh)
CCCSc1nc(C)nc2c1c(=O)n(C)c(=O)n2C	Autophagy HCS active (no result: INS promoter inh)
Cc1ccc(Cn2cccc(NC(=O)c3ccco3)c2=O)cc1	none (no result: INS promoter inh)
CCNc1nc(Sc2ccc(C)cc2)cc(C(F)(F)F)n1	WT yeast gro inh 85 (no result: Insulin prom up)
COc1ccccc1-n1cnnc1SCC(=O)Nc1cc(C(C)(C)C)nn1-c1ccccc1	WT yeast gro inh 78
COCCn1c(SCC(=O)Nc2ccc(C)cc2C)nc2c(oc3ccccc32)c1=O	Autophagy HCS active, L major viab 54
CN1C2CCC1/C(=C\c1ccc(F)cc1)C(=O)/C2=C/c1ccc(F)cc1	L major viab 75
Cc1cccc(N2CCN(C(=O)COc3ccc4c(c3)CCC4)CC2)c1C	WT yeast gro inh 73.1 (no result: INS promoter inh)
COc1ccc(OCCNC2CCCC2)cc1	L major viab 61
O=C(CSc1cccc[n+]1[O-])c1cc2ccccc2o1	L major viab 95 (no result: INS promoter inh)
N#CCCCSc1nnc(-c2ccccn2)o1	none
Cc1ccc(O)c(N=Cc2sc3ccccc3c2Cl)c1	none
CCC(=O)NC(c1cccc([N+](=O)[O-])c1)c1c(O)ccc2ccccc12 (stereo not given)	none (no result: INS promoter inh)
O=C(/C=C1\NC2(CCCC2)Cc2ccccc21)C(=O)N/N=C/c1ccccc1O	L major viab 99
Oc1ccc(-c2csc(-c3ccccc3)n2)cc1O	L major viab 59
O=C(Cc1ccccc1)N1CCCC(c2nc(-c3ccc(S(=O)(=O)N4CCCC4)cc3)no2)C1 (stereo not given)	L major viab 99 (no result: Insulin prom up)
Cc1cc(NC(=O)c2cccc(S(=O)(=O)N3c4ccccc4CC3C)c2)no1 (stereo not given)	none (no result: WT yeast gro inh, Autophagy HCS, INS promoter inh, L major viab)
O=C(COC(=O)CC1CC2CCC1C2)Nc1ccc(F)cc1 (stereo not given)	none (no result: INS promoter inh)
O=[N+]([O-])c1cccc(/C=N/Nc2nc(N3CCCCC3)nc(N3CCCCC3)n2)c1	INS promoter inh 71, L major viab 76
COc1ccccc1NS(=O)(=O)c1cccc(C(=O)N/N=C/c2ccc(N3CCOCC3)cc2)c1	L major viab 52
CC(C)(C)c1csc(NC(=O)c2ccc(Cl)s2)n1	none
COc1ccc2cc(S(=O)(=O)NCCCN3CCOCC3)ccc2c1	L major viab 89.5
Cc1nnc(C)c2c(C)n(-c3ccccc3N)c(C)c12	none (no result: INS promoter inh)
COc1ccc(S(=O)(=O)N2CCC(C(=O)N3CCc4ccccc4C3)CC2)cc1Cl	L major viab 96.4 (no result: Insulin prom up)
c1cc2c3c(cccc3c1)C(N1CCCCCC1)=N2	none (no result: Insulin prom up)
CCC1=Nc2cc(C(=O)NCCCOC(C)C)ccc2Sc2ccccc21	Autophagy HCS active
c1ccc(CCNc2ncnc3scc(C4COc5ccccc5O4)c23)cc1 (stereo not given)	WT yeast gro inh 69.1, L major viab 84.8 (no result: Insulin prom up)
Cc1ccc(S(=O)(=O)C2(C(=O)N3CCCCC3C)CC2)cc1 (stereo not given)	none
Cc1ccc(OCC(=O)NNc2c3ccccc3nc3ccccc23)cc1	L major viab 96.8
CCC(C)(C)n1nnnc1C(c1ccc(C)cc1)N1CCC(C)CC1 (stereo not given)	L major viab 62
Cc1cc(NC(=O)c2ccc([N+](=O)[O-])o2)ccc1NC(=O)c1ccco1	L major viab 100
